IL-1B inflam inh = inhibitors of inflammasome signaling (IL-1 beta secretion); THP-1 LPS/ATP IL-1B secretion, AlphaLISA, 16 h; stronger effect = lower value; activity change, % at 57.5 µM; 360,000 compounds, 4.7% hits; in the data active = activity change below about -50%; inconclusive = mostly about -30% to -49%; note: % is set by controls: 0 for no effect and ±100 for the full control effect
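THP-1 cells pretreated 1 hr with compounds (up to 57.5 uM final), then stimulated with LPS (250 ng/mL final) plus ATP (1.25 mM final); secreted IL-1B measured by AlphaLISA after 16 hr, decreased signal indicating inhibition.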
MCF10A rerep = DNA re-replication induction in MCF 10a cells | MCF 10A DNA re-replication, Hoechst nuclear intensity, 48 h | Potency, µM (top dose mostly 46.1 µM), for the others: at the top dose activity, positive = re-replication, most hits filed as activators | 350,000 compounds, 2.9% hits | AID 624296; note: potency is the fitted concentration of half-maximal effect; % of control where 0% means no effect; nearly all actives have a fitted effect of over 50% in size
BCR signal inh = inhibitors of chronic active B-cell receptor signaling; ABC-DLBCL IkBa-CBG/CBR reporter, luminescence ratio, 4 h; Potency, µM (doses to about 46.1 µM), for inactives: at the highest dose activity change, negative = inhibition, most hits filed as inhibitors; AID 493014; 340,000 compounds, 0.05% hits; active = well fitted inhibition curve with a large enough effect in the signal ratio, with a control signal flat, not every such curve was filed as active; inconclusive = small, poorly fitted or top-dose-only effect, or effect the other way, or a change in a side signal; the % refers to the signal ratio;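 note: potency is the fitted concentration of half-maximal effect; plate controls were basal doxycycline-induced cells for no effect and cells given 10 µM MG132 for full effect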
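TMD8 human ABC-DLBCL cells with doxycycline-inducible IκBα–green luciferase fusion and unfused red luciferase, in 0.5% FBS medium; compounds up to 46 uM, 4 h at 37C. Green/red luminescence ratio, filter-overlap corrected, fitted to concentration-response curves.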
TDP1 cell noCPT = qHTS for Inhibitors of human tyrosyl-DNA phosphodiesterase 1 (TDP1): qHTS in cells in absence of CPT; DT40 Tdp1-/- hTDP1 cells, no CPT, ATP luminescence, 48 h; Potency, µM (highest dose often 46.2 µM), for inactives: top-dose activity change, negative = growth inhibition, hits mostly inhibitors; 420,000 compounds, 15% hits; AID 686978, 2013; note: potency is the fitted concentration of half-maximal effect; % is set by controls: 0 for no effect and ±100 for the full control effect; nearly all actives have a fitted effect of over 55% in size
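Chicken DT40 Tdp1-/- cells stably complemented with human TDP1 were seeded at 400 cells/well with DMSO in place of 20 nM camptothecin. After compound pinning, cells grew at least 48 hr at 37 °C; viability read by CellTiter-Glo luminescence.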
SW480 rerep = inducers of DNA re-replication in SW480 colon cancer cells; SW480 DNA re-replication, Hoechst DNA content imaging, 48 h; Potency, µM (titrated, usually from 46.1 µM), inactives show top-dose re-replication activation, usual class: activators; 340,000 compounds, 1.8% hits; AID 624297; note: potency is the fitted concentration of half-maximal effect; % of control where 0% means no effect; nearly all actives have a fitted effect of over 55% in size
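Compounds, transferred as 23 nL by pin tool, were incubated with cells for 48 hr; DNA content per nucleus was then quantified by Hoechst staining and fluorescence plate imaging.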
DT40 TDP1 CPT = DT40-hTDP1 cell growth loss with CPT; chicken DT40 Tdp1-/-;hTDP1 cells + 20 nM CPT, ATP luminescence, 48 h; Potency, µM (series often up to 46.2 µM), for inactives: at the highest dose activity change, negative = growth inhibition, hits mostly inhibitors; 420,000 compounds, 12% hits; AID 686979; note: potency is the fitted concentration of half-maximal effect; % is set by controls: 0 for no effect and ±100 for the full control effect; nearly all actives have a fitted effect of over 55% in size
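Chicken DT40 Tdp1-/- cells complemented with human TDP1, 400 cells/well, exposed to compounds plus 20 nM camptothecin for at least 48 h at 37 C; viability read as ATP content by CellTiter-Glo luminescence.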
Numbers without * were called inactive; u = inconclusive; x = no result given; ! = not confirmed by another sample; [ ] = another dose, or the depositor's remark. Sampled rows, rich in hits. Any-hit rate of the full collection: about 19%. Unless noted, calls come from the whole dose curve; as a rule, active = well fitted curve in the direction sought with a large enough effect; inconclusive = small, poorly fitted or top-dose-only effect, or another doubt; inactive = no such curve, though single readings can be large; an effect the other way counts as inactive or inconclusive.

SMILES	IL-1B inflam inh	MCF10A rerep	BCR signal inh	TDP1 cell noCPT	SW480 rerep	DT40 TDP1 CPT
CCCS(=O)(=O)NC(=O)C1(C)CCN(C(=O)c2nc(C)oc2C)C1 (configuration not stated)	24	x	x	-3%	x	1%
CCNC(=O)C1(C)CCN1CCC(=O)c1ccc(C)cc1 (configuration not stated)	0	x	x	16µM*	x	21µM*
CC1CCN(S(=O)(=O)c2ccc3c(c2)CCN3C(=O)C2CCC2)CC1	19	9%	2%	u	u	u
CC(=O)c1ccc2noc(-c3ccc(Cl)cc3)c2c1	-9	u	8%	0%	16µM*	-1%
CCC(Sc1nnc2c3ccccc3n(C)c2n1)C(=O)Nc1nnc(C(C)C)s1 (configuration not stated)	x	x	x	-30%	x	u
COc1ccc(-n2cc(C(=O)N(C)c3cc(C)ccc3OC)c3ccccc3c2=O)cc1	x	x	x	21µM*	x	u
O=C(Cc1cccc(NC(=O)C2CCN(C(=O)CCc3ccccc3)CC2)c1)Nc1cccc(C(=O)N2CCOCC2)c1	0	1%	x	15µM*	0%	15µM*
COc1ccc(S(=O)(=O)N2CCOC2CNC(=O)C(=O)NCCN2CCOCC2)cc1C (configuration not stated)	0	-8%	1%	-5%	4%	14%
O=C(c1cccc(S(=O)(=O)N2CCN(c3ccc(F)cc3)CC2)c1)N1CCN(c2ccccc2O)CC1	u	0%	x	u	11%	u
O=C(Nc1ccc(F)cc1F)N1CCc2c(sc3c2CCCC3)C1c1ccc(F)cc1 (configuration not stated)	x	x	x	18µM*	x	u
CCN1C(=O)C(CC(=O)Nc2ccc(OC)cc2)N(CCc2ccc(F)cc2)C1=S (configuration not stated)	-64*	u	u	16µM*	11%	21µM*
Cc1cccc(Nc2nc(N)c([N+](=O)[O-])c(NCc3ccccc3)n2)c1	x	18µM*	u	u	u	u
COc1cccc(Cn2cnc(-c3ccccc3OC)c2-c2cc(C)cc(C)c2)c1	-3	x	x	u	x	u
N#Cc1ccc(S(=O)(=O)N2CCC(C(=O)Nc3cccc(C(=O)NC4CC4)c3)CC2)cc1	7	9%	u	0%	u	-1%
COc1ccc(NC(=O)c2cc(-c3ccccn3)nc3ccccc23)c(OC)c1	u	12%	2%	15µM*	1%	29µM*
CCCN1CCN(C(=O)c2c(Cl)cnn2C)CC1	29	0%	-5%	11%	-5%	-7%
CCCCNC(=O)c1onc(CSc2ccc(Cl)cc2)c1C(=O)NCCCC	u	92%	x	u	9%	u
COC(=O)c1ccc(CN(c2ccc(C(=O)O)c(O)c2)S(=O)(=O)c2ccc(Cl)c([N+](=O)[O-])c2)cc1	-86*	3.7µM*	u	16µM*	-1%	16µM*
Cc1ccc2c(c1)c1ncnc(N3CCN(c4ccccc4)CC3)c1n2C	16	u	-1%	u	-1%	21µM*
CCN(CC)C(=O)c1cc(Cl)ccc1NC(=O)c1ccco1	-2	1%	-1%	4%	-8%	-3%
CCOc1ccc(N=c2scc(-c3ccccc3)n2CCO)cc1	-66*	-5%	u	23µM*	1%	16µM*
COC(=O)c1ccc(OCC(O)CN2CCc3cc(OC)c(OC)cc3C2c2ccccc2)cc1 (configuration not stated)	-7	21µM*	2%	5.8µM*	25%	5.8µM*
CCN(CC)S(=O)(=O)c1cccc(C(=O)NCC2CCCCC2)c1	-29	7%	0%	21µM*	-1%	u
Cc1ccccc1CN1CCCOCCS1(=O)=O	-1	-2%	4%	u	2%	-2%
N=c1c(C(=O)NCC2CCCO2)cc2c(=O)n3ccccc3nc2n1Cc1ccccc1Cl (configuration not stated)	17	3.3µM*	0%	1.3µM*	21µM*	1.5µM*
SMILES	IL-1B inflam inh	MCF10A rerep	BCR signal inh	TDP1 cell noCPT	SW480 rerep	DT40 TDP1 CPT
O=C(c1ccco1)N(Cc1cccs1)c1ccc(F)cc1	x	x	x	-18%	x	-3%
CCCNC(=O)C1CCC(Cn2c(=O)c3sccc3n(CC(=O)NCc3cccc(OC)c3OC)c2=O)CC1 (configuration not stated)	x	x	x	4.1µM*	x	u
COc1cc(Cl)c(C)cc1NC(=O)CSc1cc(=O)n(C)c2cc(Cl)ccc12	x	x	x	-19%	x	1%
CN(C)CCCNC(=S)N1CCC(C(=O)c2ccc(Cl)cc2)CC1	10	x	x	16µM*	x	23µM*
CC(=O)CC(c1ccccc1)S(=O)(=O)c1ccc([N+](=O)[O-])cc1 (configuration not stated)	-10	-2%	-1%	2%	-7%	-2%
COc1ccc(NC(=O)CSCc2cc(=O)n3cc(C)sc3n2)cc1	-9	1%	0%	2%	14%	-8%
Cc1ccc(-n2c(N)cc(=O)nc2SCC(=O)NC2CCCCC2)cc1C	-1	-4%	0%	5%	-2%	9%
CC(=NNC(=S)N1CCN(c2ccccn2)CC1)c1nccs1	0	u	x	0.016µM*	u	0.015µM*
CCOC(=O)c1ccccc1NC(=O)CSc1ncc2c(n1)-c1ccccc1N(CC)S2(=O)=O	x	x	x	16µM*	x	u
COc1ccccc1N1CCN(C(=O)C2CC=CCC2C(=O)O)CC1 (configuration not stated)	5	-13%	-2%	-8%	3%	-6%
Cn1c(=O)c2c(nc(CN3CCN(c4ccccc4F)CC3)n2Cc2ccc(F)cc2)n(C)c1=O	x	x	x	10µM*	x	10µM*
COc1cc2c(-c3cccc(Cl)c3)nc3c(c(C)nn3-c3ccccc3)c2cc1OC	x	x	x	-3%	x	-2%
C/C(=N\NC(=O)Cc1cccn1C)c1ccc2ccccc2c1	-61*	17%	u	u	2%	u
N#C/C(=C\c1cccc(F)c1)c1nc(-c2cc3ccccc3oc2=O)cs1	x	x	x	-8%	x	-2%
CCc1ccc(NC(=O)C(=O)NCC2CCCN2S(=O)(=O)c2cccs2)cc1 (configuration not stated)	-14	16%	u	15µM*	-3%	18µM*
CC(C)NC[C@@H](O)COc1cccc2ccccc12	-15	-1%	-9%	21µM*!	u	30µM*!
CC(C)c1ccc(C(=O)Nc2ccc(S(=O)(=O)NC3=NCCCCC3)cc2)cc1	-17	x	x	23µM*	x	16µM*
COc1cc(/C=C(\C#N)C(=O)Nc2ccc(C)cc2)ccc1OCc1cc(=O)n2nc(C)sc2n1	x	x	x	-12%	x	-19%
O=C(Cc1ccc(F)cc1)Nc1nnc(-c2ccc(F)cc2)o1	7	2%	0%	u	u	23µM*

Bioassay records from PubChem BioAssay.
